For 40 compounds, growth inhibition results are on record in PubChem BioAssay (NCI).

About 79,000 compounds went through this panel and 15% of them were active in at least one assay; those are over-represented in the sample as a whole. A number with no mark means an inactive call. Calls of active or inactive are those of the source. No stated cut-off is given here; in the data, active means growth inhibition above about 70%; inactive means the rest.

The nature of one experiment: NCI Yeast Anticancer Drug Screen. Data for the mlh1 rad18 strain (AID 175). Conditions: S. cerevisiae mlh1 rad18 strain growth inhibition; at 5.0 µM (retest, dose inferred, filed as 0.5); active compounds read high. A digest of the protocol: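 Genetically defined yeast (DNA repair-deficient) exposed to compounds; growth inhibition determined relative to vehicle.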
As to `CCC1(c2ccc(N3C(=O)c4ccccc4C3=O)cc2)CCC(=O)NC1=O` (stereo not given), the growth inhibition is -27%.

`CN(C)c1c([N+](=O)[O-])cc(N2C(=O)C=CC2=O)cc1[N+](=O)[O-]`: the growth inhibition was 80% (active).

Regarding `CCOC1(OCC)Oc2c(Cl)c(Cl)c(Cl)c(Cl)c2OC1(OCC)OCC`, the growth inhibition is 14%.

With `CC(=O)NC1=C(Oc2ccccc2)C(=O)c2ccccc2C1=O`, the growth inhibition is 96% (active).

`CC1SC(=S)N(c2ccc(Cl)cc2)C1=O` (stereo not given): the growth inhibition was 3%.

As for `CC(NNC(=S)N1CC2CCC(CC2)C1)c1cc2ccccc2cn1` (stereo not given), the growth inhibition was 98% (active).

For the compound `CCCCCCCCCCCCCC(=O)N1CCOCC1`, the growth inhibition was 7%.

Regarding `COC(O)C(=O)c1c2c(cc3c1CC1(Cc4cc5c(cc4C1)CCC5)C3)CCC2` (stereo not given), the growth inhibition is 99% (active).

As to `CCC(=O)OCC(=O)c1ccc(-c2ccccc2)cc1`, the growth inhibition was -8%.

Regarding `CN(Cc1cnc2nc(N)nc(N)c2n1)c1ccc(C(=O)NC(CCC(=O)O)C(=O)O)cc1` (stereo not given), the growth inhibition is -19%.

Regarding `COc1ccc(C(=O)Nc2ccc(O)c(=O)cc2)cc1`, the growth inhibition was 21%.

For `c1cc[c]([Sn]([NH]c2ncnc3[nH]cnc23)([NH]c2ncnc3[nH]cnc23)[c]2ccccc2)cc1`, the growth inhibition was -7%.

Take `CCCCCCCCCCCC1C(C#N)C(=O)NC(=O)C1C#N` (stereo not given): the growth inhibition is 87% (active).

On to `c1ccc(CSc2nnc3c4ccccc4c4ccccc4c3n2)cc1`, for which the growth inhibition was 1%.

Take `Cc1ccc(-n2cc(-c3ccc(Cl)cc3)c3c(N)ncnc32)cc1`: the growth inhibition is 30%.

Take `C[C@]12CCC3[C@@H](CC[C@@H]4c5nonc5CC[C@]34C)C1CCC(=O)N2` (stereo not given in full): the growth inhibition was 16%.

On to `CCN(CC)Cc1cc(N=Nc2c(O)ccc3c(N=Nc4ccc(O)c(CN(CC)CC)c4)c(O)ccc23)ccc1O`, for which the growth inhibition was -1%.

Take `CC(C)(C)c1ccc(OC(=O)Nc2ccc(Cl)cc2[N+](=O)[O-])c(Br)c1`: the growth inhibition is 10%.

Turning to `CCC(CCCN(CC)CCc1ccccc1)OC(=O)c1cc(OC)c(OC)c(OC)c1` (stereo not given), the growth inhibition is 5%.

For the compound `CCN1/C(=C\c2cc[n+](CC)c3ccccc23)C=Cc2ccccc21`, the growth inhibition is 1%.

Take `CC1=C(C(=O)Nc2ccccc2C)C(c2ccc(Cl)c(Cl)c2)C(C(=O)Nc2ccccc2C)=C(C)N1`: the growth inhibition was 8%.

`Clc1ccc2nc3c(c(N4CCOCC4)c2c1)CCCC3`: the growth inhibition was 96% (active).

Take `N#Cc1cc2cccn2c2c1cnn2-c1ccccc1`: the growth inhibition was -10%.

With `COc1cccc(C2c3cc4c(cc3OC(Nc3ccccc3)C2C)OCO4)c1O` (stereo not given), the growth inhibition is 0%.

Consider `Nc1nc(-c2ccccc2)c(-c2ccccc2)c(-c2nc(N)nc(-c3ccccc3)c2-c2ccccc2)n1`, for which the growth inhibition is -12%.

As to `CCOC(C)c1ccccc1` (stereo not given), the growth inhibition is 64%.

As for `O=C1OC(CCCl)(c2ccccc2)CC1CN1CCOCC1` (stereo not given), the growth inhibition was -7%.

Consider `OC(Cc1ccccc1)(c1ccccc1)C(O)(Cc1ccccc1)c1ccccc1` (stereo not given), for which the growth inhibition is 26%.

As to `COc1ccc(N=N/N=c2\sc3cc(OC)ccc3n2C)cc1`, the growth inhibition is -6%.

Turning to `CCCCCC(CO)C(O)(C(F)(F)F)C(F)(F)F` (stereo not given), the growth inhibition is -26%.

As for `CC1=C(C(=O)Nc2ccccc2)C(c2ccccc2F)C(C(=O)Nc2ccccc2)=C(C)N1`, the growth inhibition is -5%.

Regarding `CCOCCC(=O)NNc1ccccc1`, the growth inhibition was 19%.

Take `CCOC(=O)C(Br)C(Br)c1cccc([N+](=O)[O-])c1` (stereo not given): the growth inhibition is 98% (active).

As to `Cc1ccc(-c2c(C#N)c(-c3ccccc3)n(NS(=O)(=O)c3ccc(C)cc3)c(=O)c2C#N)cc1`, the growth inhibition was 34%.

Take `CNC(=O)N1N[C@H](c2ccccc2)[C@@H]1c1ccccc1`: the growth inhibition was 23%.

On to `CCCCCCCCCN(CCCCCCCCC)CC(O)c1cc2c(c3ccccc13)CCCC2` (stereo not given), for which the growth inhibition is 46%.

On to `O=C(O)C(c1ccc(Cl)cc1)c1ccc(Cl)cc1`, for which the growth inhibition was 13%.

As to `O=C1c2ccc3ccccc3c2CN2C(=O)CCC12` (stereo not given), the growth inhibition is 4%.

As for `CCCCCCCCCCCCCCCCNc1ccn(C2CC(OP(=O)(O)OCC3OC(n4cc(CC)c(=O)[nH]c4=O)CC3O)C(CO)O2)c(=O)n1` (stereo not given), the growth inhibition was 59%.

Regarding `Cc1cc(Cl)c(O)c(-c2cc(-c3cccc([N+](=O)[O-])c3)c3c(N)[nH]c(=S)nc3n2)c1`, the growth inhibition is 5%.

Staying with this experiment, now noted: S. cerevisiae mlh1 rad18 strain growth inhibition; at 50.0 µM (retest, dose inferred, filed as 5.0); active compounds read high.
Regarding `CCC1(c2ccc(N3C(=O)c4ccccc4C3=O)cc2)CCC(=O)NC1=O` (stereo not given), the growth inhibition is -25%.

With `CN(C)c1c([N+](=O)[O-])cc(N2C(=O)C=CC2=O)cc1[N+](=O)[O-]`, the growth inhibition was 96% (active).

For the compound `CCOC1(OCC)Oc2c(Cl)c(Cl)c(Cl)c(Cl)c2OC1(OCC)OCC`, the growth inhibition was 96% (active).

As for `CC(=O)NC1=C(Oc2ccccc2)C(=O)c2ccccc2C1=O`, the growth inhibition is 99% (active).

Take `CC1SC(=S)N(c2ccc(Cl)cc2)C1=O` (stereo not given): the growth inhibition was 69%.

Regarding `CC(NNC(=S)N1CC2CCC(CC2)C1)c1cc2ccccc2cn1` (stereo not given), the growth inhibition was 99% (active).

Regarding `CCCCCCCCCCCCCC(=O)N1CCOCC1`, the growth inhibition is 99% (active).

For `COC(O)C(=O)c1c2c(cc3c1CC1(Cc4cc5c(cc4C1)CCC5)C3)CCC2` (stereo not given), the growth inhibition was 98% (active).

Turning to `CCC(=O)OCC(=O)c1ccc(-c2ccccc2)cc1`, the growth inhibition is 1%.

As to `CN(Cc1cnc2nc(N)nc(N)c2n1)c1ccc(C(=O)NC(CCC(=O)O)C(=O)O)cc1` (stereo not given), the growth inhibition is -9%.

For the compound `COc1ccc(C(=O)Nc2ccc(O)c(=O)cc2)cc1`, the growth inhibition is 77% (active).

With `c1cc[c]([Sn]([NH]c2ncnc3[nH]cnc23)([NH]c2ncnc3[nH]cnc23)[c]2ccccc2)cc1`, the growth inhibition is 94% (active).

With `CCCCCCCCCCCC1C(C#N)C(=O)NC(=O)C1C#N` (stereo not given), the growth inhibition is 90% (active).

As for `c1ccc(CSc2nnc3c4ccccc4c4ccccc4c3n2)cc1`, the growth inhibition is 3%.

Regarding `Cc1ccc(-n2cc(-c3ccc(Cl)cc3)c3c(N)ncnc32)cc1`, the growth inhibition was 95% (active).

Regarding `C[C@]12CCC3[C@@H](CC[C@@H]4c5nonc5CC[C@]34C)C1CCC(=O)N2` (stereo not given in full), the growth inhibition is 21%.

For the compound `CCN(CC)Cc1cc(N=Nc2c(O)ccc3c(N=Nc4ccc(O)c(CN(CC)CC)c4)c(O)ccc23)ccc1O`, the growth inhibition is 72% (active).

In the case of `CC(C)(C)c1ccc(OC(=O)Nc2ccc(Cl)cc2[N+](=O)[O-])c(Br)c1`, the growth inhibition was 38%.

On to `CCC(CCCN(CC)CCc1ccccc1)OC(=O)c1cc(OC)c(OC)c(OC)c1` (stereo not given), for which the growth inhibition was 10%.

As for `CCN1/C(=C\c2cc[n+](CC)c3ccccc23)C=Cc2ccccc21`, the growth inhibition was 97% (active).

For the compound `CC1=C(C(=O)Nc2ccccc2C)C(c2ccc(Cl)c(Cl)c2)C(C(=O)Nc2ccccc2C)=C(C)N1`, the growth inhibition is 8%.

For the compound `Clc1ccc2nc3c(c(N4CCOCC4)c2c1)CCCC3`, the growth inhibition is 98% (active).

Consider `N#Cc1cc2cccn2c2c1cnn2-c1ccccc1`, for which the growth inhibition is 12%.

With `COc1cccc(C2c3cc4c(cc3OC(Nc3ccccc3)C2C)OCO4)c1O` (stereo not given), the growth inhibition was 97% (active).

`Nc1nc(-c2ccccc2)c(-c2ccccc2)c(-c2nc(N)nc(-c3ccccc3)c2-c2ccccc2)n1`: the growth inhibition was -16%.

As to `CCOC(C)c1ccccc1` (stereo not given), the growth inhibition was 99% (active).

Consider `O=C1OC(CCCl)(c2ccccc2)CC1CN1CCOCC1` (stereo not given), for which the growth inhibition is 91% (active).

Turning to `OC(Cc1ccccc1)(c1ccccc1)C(O)(Cc1ccccc1)c1ccccc1` (stereo not given), the growth inhibition was 76% (active).

`COc1ccc(N=N/N=c2\sc3cc(OC)ccc3n2C)cc1`: the growth inhibition was 71% (active).

As for `CCCCCC(CO)C(O)(C(F)(F)F)C(F)(F)F` (stereo not given), the growth inhibition is -1%.

Turning to `CC1=C(C(=O)Nc2ccccc2)C(c2ccccc2F)C(C(=O)Nc2ccccc2)=C(C)N1`, the growth inhibition was 47%.

`CCOCCC(=O)NNc1ccccc1`: the growth inhibition is 80% (active).

With `CCOC(=O)C(Br)C(Br)c1cccc([N+](=O)[O-])c1` (stereo not given), the growth inhibition was 99% (active).

Turning to `Cc1ccc(-c2c(C#N)c(-c3ccccc3)n(NS(=O)(=O)c3ccc(C)cc3)c(=O)c2C#N)cc1`, the growth inhibition was 72% (active).

For the compound `CNC(=O)N1N[C@H](c2ccccc2)[C@@H]1c1ccccc1`, the growth inhibition was 60%.

`CCCCCCCCCN(CCCCCCCCC)CC(O)c1cc2c(c3ccccc13)CCCC2` (stereo not given): the growth inhibition was 95% (active).

For the compound `O=C(O)C(c1ccc(Cl)cc1)c1ccc(Cl)cc1`, the growth inhibition was 96% (active).

`O=C1c2ccc3ccccc3c2CN2C(=O)CCC12` (stereo not given): the growth inhibition was 43%.

As for `CCCCCCCCCCCCCCCCNc1ccn(C2CC(OP(=O)(O)OCC3OC(n4cc(CC)c(=O)[nH]c4=O)CC3O)C(CO)O2)c(=O)n1` (stereo not given), the growth inhibition is 87% (active).

`Cc1cc(Cl)c(O)c(-c2cc(-c3cccc([N+](=O)[O-])c3)c3c(N)[nH]c(=S)nc3n2)c1`: the growth inhibition was 50%.
